# Screening data from PubChem.
# KCNQ2 block = blocks the rat KCNQ2 potassium channel; O88943; CHO-K1 KCNQ2, FluxOR thallium flux, 20 min; active compounds read low; B-score at 10 µM; 1.1% of 310,000 active; AID 2156;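 active = fluorescence ratio B-score at most minus 3 library SDs, with starting brightness B-score within 2 library SDs, cut at about -5.5 in these data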
# KCNQ2 enhance = enhances the rat KCNQ2 potassium channel | CHO-K1 KCNQ2, FluxOR thallium flux fluorescence; active compounds read high | B-score at 10 µM | 0.54% of 310,000 active | AID 2239;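 active = fluorescence ratio B-score at least 3 SD of library B-scores, with initial fluorescence B-score within 3 of them, cut at about 5.3 in these data; same plate scores as AID 2156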;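 also: B-score of peak minus minimum over baseline fluorescence ratio after K+ and Tl+ stimulus; positive B-score means potentiation of KCNQ2 with more thallium influx and brighter signal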
# Kir21 confirm = confirmation of mouse Kir2.1 potassium channel inhibitors; shares compounds with KCNQ2 enhance; Kir2.1-expressing cells, FluxOR thallium flux fluorescence; active compounds read low; Tl flux remaining, % of negative control (active compounds read low), % at 10 µM; 41% of 2,300 active; AID 2032;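 active = Primary-screen hit whose thallium flux fell at least 3 control SD below untreated wells in both duplicates, with normal baseline fluorescence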;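 also: 0% = blank wells without stimulus and 100% = stimulated no-compound controls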
# HEK293 Tl flux = parental HEK293 activity in Kir2.1 inhibitor counter-screen; shares compounds with KCNQ2 enhance; parental HEK293 cells, FluxOR thallium flux fluorescence; 0% = unstimulated blank wells; FluxOR signal as % of negative control (100 = no effect), % at 10 µM; 19% of 2,300 active; AID 2105;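 active = dye signal at least 3 control SD above or below untreated wells in both duplicates, raw fluorescence within 3, either direction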;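 also: percent is based on the flux ratio of peak minus minimum fluorescence over baseline F0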
# CHO-K1 ctr = counter-screen for KCNQ2 potentiators: effect in parental CHO-K1 cells. shares compounds with KCNQ2 enhance. FluxOR thallium flux fluorescence; zero = vehicle mean+3SD, 100% = vehicle-minus-blank window. activity increase over 3SD of controls, % at 10 µM. 43% of 1,200 active;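 active = signal rise of at least 3 SD above the untreated control mean, in both duplicate wells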;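 also: counter screen of KCNQ2 potentiator hits so any rise reflects channel-independent effects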
# KCNQ1 sel pot = human KCNQ1 counter-target activity of KCNQ2 potentiators; activation over 3SD threshold, % at 10 µM; AID 2283; shares compounds with KCNQ2 enhance; 28% of 1,200 active; CHO KCNQ1 stable, FluxOR thallium flux fluorescence; beyond 3SD, as % of vehicle-control signal;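 active = fluorescence ratio rise of at least 3 SD of vehicle wells above their mean, in both replicate wells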;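 also: 0% = vehicle mean plus 3 SD and 100% = vehicle minus unstimulated blank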
# KCNQ2 pot conf = rat KCNQ2 channel potentiator confirmation; shares compounds with KCNQ2 enhance; CHO-KCNQ2 cells, FluxOR thallium flux fluorescence; potentiation, less the hit threshold, % at 10 µM; 68% of 1,200 active; AID 2287;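 active = fluorescence ratio rising 3 SD or more over the vehicle control mean in both replicates, plus primary screen hit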;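 also: peak minus minimum thallium fluorescence divided by baseline after K/Tl stimulus; 0% = vehicle mean plus 3 SD and 100% = vehicle minus unstimulated blank difference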
# Kir2-1 sel = tests whether KCNQ2 potentiators also affect mouse Kir2.1. shares compounds with KCNQ2 enhance. HEK293 Kir2.1, FluxOR thallium flux fluorescence. activity over 3SD threshold, % at 10 µM. 2% of 1,200 active;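 active = fluorescence ratio rise of at least 3 SD above the vehicle-control mean, seen in both replicates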;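 also: 0% = vehicle mean plus 3 SD and 100% = vehicle minus no-stimulus blank window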
# KCNQ2 W236L MoA = rat KCNQ2 W236L mutant potentiation by KCNQ2 potentiators; CHO KCNQ2-W236L, automated patch clamp current; shares compounds with KCNQ2 enhance; current increase over 3SD of negative controls (%), active compounds read high, % at 25 µM; AID 2558; 10% of 940 active;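 active = current increase at least 3 SD of the untreated controls above them in both duplicate recordings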
# Target sequence (O88943 whole entry W236L, looked up): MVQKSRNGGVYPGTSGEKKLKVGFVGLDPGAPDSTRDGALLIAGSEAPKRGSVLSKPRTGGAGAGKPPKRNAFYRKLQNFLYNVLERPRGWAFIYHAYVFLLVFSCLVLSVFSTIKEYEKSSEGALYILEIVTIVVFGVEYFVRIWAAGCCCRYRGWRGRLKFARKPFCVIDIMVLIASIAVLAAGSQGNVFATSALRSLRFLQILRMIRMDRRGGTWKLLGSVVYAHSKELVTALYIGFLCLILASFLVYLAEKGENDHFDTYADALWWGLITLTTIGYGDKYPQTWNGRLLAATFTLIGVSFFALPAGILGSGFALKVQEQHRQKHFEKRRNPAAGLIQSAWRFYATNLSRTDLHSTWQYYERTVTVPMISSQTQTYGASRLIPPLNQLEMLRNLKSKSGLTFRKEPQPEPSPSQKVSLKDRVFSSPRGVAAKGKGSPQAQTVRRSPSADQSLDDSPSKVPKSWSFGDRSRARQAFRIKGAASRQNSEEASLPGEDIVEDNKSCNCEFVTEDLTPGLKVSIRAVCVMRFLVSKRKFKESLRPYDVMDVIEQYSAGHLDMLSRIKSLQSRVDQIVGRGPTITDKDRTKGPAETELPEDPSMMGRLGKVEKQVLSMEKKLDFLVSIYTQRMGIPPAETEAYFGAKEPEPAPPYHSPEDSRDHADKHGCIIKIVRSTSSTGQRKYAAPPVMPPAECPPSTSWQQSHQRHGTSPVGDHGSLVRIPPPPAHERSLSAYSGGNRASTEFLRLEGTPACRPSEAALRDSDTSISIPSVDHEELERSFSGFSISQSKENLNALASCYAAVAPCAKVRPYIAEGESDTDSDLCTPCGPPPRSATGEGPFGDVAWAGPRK
# * hit, by the source's call; i = inactive; . = no result given. Only some compounds are listed: those with a hit (about 1.6% of all), similar ones and a draw of the others.
SMILES,KCNQ2 block,KCNQ2 enhance,Kir21 confirm,HEK293 Tl flux,others
CC(c1ccco1)N(C(=O)CSc1ccc(Br)cc1)c1ccccn1 (stereo not given),i,.,69%*,i,
Cc1cc(Cl)c(S(=O)(=O)N2CCN(c3ccc(F)cc3)CC2)cc1OCC(=O)NC1CCCCC1,i,16*,i,i,CHO-K1 ctr=53*;KCNQ1 sel pot=-11;KCNQ2 pot conf=60*;Kir2-1 sel=-39;KCNQ2 W236L MoA=i
C=CCNCCOCCOc1ccc(Cl)cc1C(C)(C)C,i,.,.,.,
Cc1ccc(C(C2=C(O)CC(C)(C)CC2=O)C2C(=O)CC(C)(C)CC2=O)o1 (stereo not given),i,8.7*,.,.,CHO-K1 ctr=-17;KCNQ1 sel pot=54*;KCNQ2 pot conf=1.5*;Kir2-1 sel=-58;KCNQ2 W236L MoA=46%*
O=[N+]([O-])c1ccc(O)c2ncccc12,i,8.7*,i,i,CHO-K1 ctr=36*;KCNQ1 sel pot=-5;KCNQ2 pot conf=34*;Kir2-1 sel=-26;KCNQ2 W236L MoA=i
CCOc1ccc(C(C)=O)cc1CSc1nc2nc(C)cc(C)n2n1,i,1.8,.,.,
O=C(Nc1nc(=O)c2ccccc2s1)c1ccc(F)cc1,i,5.8*,i,174%*,CHO-K1 ctr=-4;KCNQ1 sel pot=-30;KCNQ2 pot conf=-12;Kir2-1 sel=-18
Cc1ccc(/C=C/C(=O)N2CCN(c3ccc(F)cc3)CC2)o1,i,.,.,.,
O=C(NCCOc1ccc(F)cc1)C1CCC(=O)N(CC2CCCCC2)C1 (stereo not given),i,1.3,.,.,
C=CCN1C(=O)C(CC(=O)NCC)SC1=Nc1ccccc1CC (stereo not given),i,.,.,.,
COc1ccc(NC(=O)C2CCCN2C(=O)NC2CCCCC2)cc1 (stereo not given),i,0.42,.,.,
CSc1ccc(-c2sc(Nc3ccccc3)n[n+]2-c2ccccc2)cc1,i,.,.,.,
COc1ccccc1CC(NC(C)=O)C(=O)NC1CCN(C(=O)c2ccc(C)cc2)CC1 (stereo not given),i,.,.,.,
CC(C)n1c2ccccc2c2cc([N+](=O)[O-])ccc21,i,0.71,.,.,
Cc1sc2ncnc(N/N=C/c3ccccc3O)c2c1C,i,.,.,.,
O=C(O)c1ccc(N=Nc2c(O)[nH]c3ccc(Br)cc23)cc1,i,2.3,.,.,
CCN(Cc1ccncc1)Cc1nc(CC2CC2)no1,i,.,.,.,
CC(=O)C(Sc1nc(N2CCOCC2)nc(N2CCOCC2)n1)C(=O)Nc1ccccc1 (stereo not given),i,6*,i,i,CHO-K1 ctr=10*;KCNQ1 sel pot=-4;KCNQ2 pot conf=12*;Kir2-1 sel=-27;KCNQ2 W236L MoA=i
O=C(Nc1nnc(-c2ccc3c(c2)CCCC3)o1)c1ccc(Cl)cc1Cl,i,8.9*,i,255%*,CHO-K1 ctr=-12;KCNQ1 sel pot=69*;KCNQ2 pot conf=15*;Kir2-1 sel=-31;KCNQ2 W236L MoA=i
CC(C)N(Cc1ccccc1)S(=O)(=O)c1ccc(Cl)nc1,i,.,65%*,i,
NC(=O)SCC(=O)Nc1ccc(Cl)cc1,i,6*,i,i,CHO-K1 ctr=-10;KCNQ1 sel pot=20*;KCNQ2 pot conf=20*;Kir2-1 sel=-40;KCNQ2 W236L MoA=i
CCOc1cc(C(c2c(C)[nH][nH]c2=O)c2c(C)[nH][nH]c2=O)ccc1OCc1ccc([N+](=O)[O-])cc1,i,.,i,i,
CCOc1nc(OCC)c2cnn(C)c2n1,i,.,.,.,
CCOC(=O)C(=Cc1cc(=O)c(OC)co1)C(=O)OCC,i,2.9,i,i,
c1ccc(CNc2ncnc3ccccc23)cc1,i,1.1,.,.,
SMILES,KCNQ2 block,KCNQ2 enhance,Kir21 confirm,HEK293 Tl flux,others
Cn1c(=O)c2c(SCC(=O)c3ccccc3)nc(C3CC3)nc2n(C)c1=O,i,5.4*,i,i,CHO-K1 ctr=84*;KCNQ1 sel pot=-14;KCNQ2 pot conf=2.4*;Kir2-1 sel=-24;KCNQ2 W236L MoA=i
C=CCn1c(CNC(=O)c2ccccc2F)nnc1SCC(=O)N1CCOCC1,i,.,.,.,
CC(C)C(NC(=O)c1ccco1)C(=O)NCc1ccc(C(=O)O)cc1 (stereo not given),i,0.46,.,.,
COc1ccccc1C(=O)NC1CCN(C(=O)Nc2ccc(C)cc2)CC1,i,1.5,.,.,
Cc1ccc(S(=O)(=O)NC(C)c2ccccc2)cc1[N+](=O)[O-] (stereo not given),i,0.61,46%*,i,
COc1ccc(OC)c(C(C)NC(=O)Nc2ccccc2)c1 (stereo not given),i,9.6*,.,.,CHO-K1 ctr=-9;KCNQ1 sel pot=-12;KCNQ2 pot conf=33*;Kir2-1 sel=-64;KCNQ2 W236L MoA=i
CCCc1sc(N/N=C/c2ccccn2)nc1-c1ccc(F)cc1,i,5.8*,i,i,CHO-K1 ctr=-6;KCNQ1 sel pot=12*;KCNQ2 pot conf=-23;Kir2-1 sel=-31
COc1ccccc1Nc1nc(NCC2CCCO2)c2ccccc2n1 (stereo not given),i,.,28%*,i,
COc1cc(OC)c(OC)cc1CCC(C)NCCC(c1ccccc1)c1ccccc1 (stereo not given),i,0.21,48%*,i,
C=CCOc1ccc(CNn2cn[nH]c2=S)cc1,i,0.06,.,.,
CSc1ccc(S(=O)(=O)NCC(=O)OCC(=O)N(C)Cc2ccccc2)cc1[N+](=O)[O-],i,0.83,.,.,
Cc1ccc(Nc2cc(C)nc(NCc3ccccc3)n2)cc1,i,.,.,.,
O=C(O)/C=C\C(=O)NCc1cccnc1,i,.,.,.,
O=C(OCc1ccc(C(=O)c2ccccc2)cc1)c1cccc(-c2nnc(-c3ccccc3)o2)c1,i,.,.,.,
CN(C)c1ccc(NC(=S)NC23CC4CC(CC(C4)C2)C3)cc1,i,0.58,.,.,
Cc1nnc(C)n1/N=C/c1cc(Br)ccc1O,i,.,.,.,
O=C(NCC1CCCO1)c1ccc(NS(=O)(=O)c2ccccc2)cc1 (stereo not given),i,.,.,.,
O=C1C2ON(c3ccccc3)C(c3cccnc3)C2C(=O)N1Cc1ccccc1 (stereo not given),i,.,.,.,
COc1ccc(N=N/C(=C\O)C(=O)c2cccs2)cc1,i,.,.,.,
Nc1nc(Cl)cc(Nc2ccccc2Cl)n1,i,3.4,.,.,
c1ccc2c(c1)ncn2-c1ncnc2sc3c(c12)CCCC3,i,0.16,.,.,
O=S(=O)(c1ccc(F)cc1)N1CCCc2ccccc21,i,.,71%*,i,
NS(=O)(=O)c1ccc(CCNC(=O)c2cc([N+](=O)[O-])ccc2N2CCCCC2)cc1,i,.,.,.,
Fc1ccc(CNC2CCN(Cc3ccccc3)CC2)cc1,i,.,.,.,
COc1ccc(C2NS(=O)(=O)OCC2C)cc1 (stereo not given),i,0.89,.,.,
COc1ccc(CNCc2ccco2)cc1OCc1ccccc1,i,0.49,.,.,
